Compound activity as filed in PubChem BioAssay.
CYP2C19 act – activators of human cytochrome P450 2C19; P33261; recombinant CYP2C19, luciferin-H EGE luminescence; hits give high values; 0 = fully inhibited enzyme, 1 = untreated enzyme; activation factor at 5 µM; 96,000 tested, under 10 active;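 active = activation factor of at least 2 at 5 µM in the primary screen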;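 note: 0 = wells with 2.5 mM tranylcypromine and 1 = vehicle-only wells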
CYP2C19 inh – blocks human cytochrome P450 2C19 | hit rate 21% among 96,000 | inhibition, % at 5 µM | AID 778 | P33261 | CYP2C19 Supersomes, luciferin-H EGE luminescence, 30 min;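 active = CYP2C19 inhibition above a set limit at 5 µM in the primary screen, cut at about 50% in these data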;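 note: plate controls were negative control wells for no effect and 2.5 mM tranylcypromine positive control for full effect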
CYP2C9 act – increases human cytochrome P450 2C9 activity; hit rate 1.4% among 96,000; recombinant CYP2C9, luciferin-H conversion, luminescence; hits give high values; factor 1 = untreated enzyme, 0 = blocked; P11712; activation factor at 5 µM; AID 1024;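 active = activation factor of 2 or more for CYP2C9 at a 5 µM dose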;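 note: 0 = sulfaphenazole-blocked wells and 1 = vehicle-only wells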
Cav3 T inh – blocks human Cav3.2 T-type calcium channel; B-score at 10 µM; Cav3.2-expressing cells, Fluo-4 calcium fluorescence FDSS; hits give low values; hit rate 4% among 100,000; O95180;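 active = single-dose well whose peak fluorescence ratio is a statistical outlier from its plate by either plate-standardised score or position-corrected B-score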
CYP2C9 inh – human CYP2C9 inhibition; P11712; CYP2C9 Supersomes, luciferin-H conversion, luminescence; inhibition, % at 5 µM; hit rate 20% among 96,000; AID 777;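 active = blocking of liver enzyme CYP2C9 beyond about 50% at 5 µM, limit read from the data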
An asterisk follows results filed as active; x = not tested or not shown. Only some compounds are listed: those with a hit (about 27% of all), similar ones and a draw of the others.

SMILES	CYP2C19 act	CYP2C19 inh	CYP2C9 act	Cav3 T inh	CYP2C9 inh
O=C(c1ccco1)c1cn(CC(=O)N2CCCc3ccccc32)c2ccccc12	0	98*	0	-4	100*
O=[N+]([O-])c1ccccc1N/N=C\c1ccccc1Cl	0.4	64*	0.7	2.9	33
CCN1CCN(C2CCN(C(C)=O)CC2)CC1	1.1	-7	1.1	x	-12
CC(C)CC(=O)NCCNC(=O)c1cc(OCC(F)(F)F)ccc1OCC(F)(F)F	1	4	0.1	0.27	87*
Cc1ccc(OCC(=O)N2CCN(c3nnc(-c4ccc(C)cc4)c4ccccc34)CC2)cc1	0.1	88*	0.1	-7.4*	92*
c1ccc2sc(SN3CCOCC3)nc2c1	0.2	82*	0.8	0.33	18
COc1cccc(C(=O)Nc2ccc(N3CCN(Cc4ccccc4)CC3)cc2)c1	0.9	12	1	-0.25	5
Cc1ccc(C)c(NC(=O)CSc2nnc(-c3ccccc3C)o2)c1	0.6	42	0.9	-5.5*	14
Cc1csc(NC(=O)CSc2nc3sc(C)c(C)c3c(=O)[nH]2)n1	0.9	12	0.1	0.063	86*
CCCCCN(C(=O)COC(=O)c1ccc(Br)o1)c1c(N)n(CCCC)c(=O)[nH]c1=O	1	-1	0.9	x	7
Cc1ccc(C(=O)Nc2nc(=O)n(C(=O)c3ccccc3C)s2)cc1	0.7	31	0.2	-7.4*	82*
Cc1ccc(NC(=O)OCCN2CCN(Cc3ccccc3)CCC2=O)cc1	x	x	x	0.093	x
CCc1cc2c(NCCN3CCCCC3)ncnc2s1	0.7	27	1	-0.011	2
Cc1c(Cc2ccccc2)c(=O)oc2cc(OCc3nn[nH]n3)ccc12	1.1	-13	0.6	1.7	44
O=C(NCc1ccc(Cl)cc1)c1ccc(Br)o1	0	95*	0.4	-0.012	59*
COCc1[nH]nc2c1C(c1ccccc1F)C(C#N)=C(N)O2 (stereo unspecified)	0.9	13	1	1.6	-5
Cc1nn(C(=O)N2CCCCC2)c(C)c1CN1C(=O)c2ccccc2C1=O	0.3	69*	0.4	0.61	61*
CC(C)Cc1nnc(NC(=O)c2ccc([N+](=O)[O-])cc2)s1	0.9	10	1.3	0.022	-27
O=C1CN(C(=O)COC(=O)c2ccccc2NCc2ccco2)c2ccccc2N1	0.4	56*	0.6	-3.8*	40
CCC(=O)N1CCc2cc(Br)cc(S(=O)(=O)NCCN3CCCCC3C)c21 (stereo unspecified)	1	3	1.2	0.87	-25
Cc1ccc2nc(-c3cccc(NC(=O)c4ccc5c(c4)OCCO5)c3)oc2c1	0.4	64*	0.1	-0.4	87*
CCCN(CCC)C(=O)Cn1c(=O)n(CCCCC(=O)NC2CCCC2)c(=O)c2ccccc21	0.8	19	0.5	x	46
CCCn1[nH]cc(SC)c(=O)c1=O	1	0	1	-0.14	-3
CCOc1ccc(-c2nn(-c3ccccc3)cc2/C=C(\C#N)S(=O)(=O)c2ccccc2)cc1C	1	-2	0.7	-3.1	29
CC1CN(c2nc(-c3ccc(Br)cc3)nnc2-c2ccccc2)CC(C)N1 (stereo unspecified)	0.9	8	0.9	x	12
SMILES	CYP2C19 act	CYP2C19 inh	CYP2C9 act	Cav3 T inh	CYP2C9 inh
COc1cc(/C=N/NC(=O)C(C)n2nnc3ccccc32)ccc1O (stereo unspecified)	0.6	36	0.6	x	36
Cn1c(=O)c2c(nc(CN3CCN(Cc4ccccc4)CC3)n2Cc2cccc(Cl)c2)n(C)c1=O	0.5	46	0.7	0.36	27
Cc1ccc(C)c(-n2nnnc2SCC(=O)NCCC2=CCCCC2)c1	0.2	76*	0.6	-7*	40
COc1ccc(Cl)cc1CN1CCN(c2nc(C)cc(C)c2C#N)CC1	0.1	92*	0.2	-0.22	79*
NC(=O)c1cc2cc(Cl)ccc2oc1=O	1.1	-5	1.1	0.18	-11
Cc1ccc(-n2c(O)c(/C=N/n3cnnc3)c3ccccc3c2=O)cc1	0.9	8	0.1	-0.18	91*
CCCc1cc(NCC2CCCO2)n2c(nc3ccccc32)c1C#N (stereo unspecified)	1	2	0.4	2.3	60*
Cc1cc(C)cc(NC(=O)CN2CCc3ccccc3C2)c1	0.5	48	0.8	-3	25
CC(=O)C1=C(C)NC(SCC(=O)c2ccc(-c3ccccc3)cc2)=C(C#N)C1c1cccnc1 (stereo unspecified)	0	96*	0.1	-1.4	86*
O=C(Nc1ncc2c(n1)CC(c1ccccc1)CC2=O)c1ccco1 (stereo unspecified)	x	x	x	0.019	x
O=C(c1ccccc1)c1ccc(N2CCCC2)cc1	0.7	33	1.1	2.1	-6
COc1ccc(N2CCN(CC(=O)Nc3ccc(-n4cnnn4)cc3)CC2)cc1	x	x	x	0.43	x
CC1(C)NC(=O)N(c2ccccc2Cl)C1(C)NO (stereo unspecified)	0.8	24	0.9	-0.57	8
O=c1n(CCCN2CCN(c3cccc(Cl)c3)CC2)nc2ccccn12	x	x	x	0.37	x
CC1(C)N(OCc2ccccc2)C(=O)C(=O)N(OCc2ccccc2)C1(C)C	1	1	1	-2.3	1
O=C(CSc1nnc(-c2cccs2)o1)N1CCc2ccccc21	0.8	24	1.1	-1.3	-14
CCn1c(SCC(=O)c2cc(C)n(C)c2C)nnc1-c1ccccc1	0	100*	1.5	0.26	-45
O=C1CCCN1c1ccc(S(=O)(=O)Oc2cccc(Cl)c2)cc1[N+](=O)[O-]	0.3	66*	0.5	-1.4	46
O=C1[C@H]2[C@H](C=CC[C@H]2C(=O)N2CCOCC2)CCN1Cc1ccc(Cl)c(Cl)c1	x	x	x	0.43	x
CC(=O)c1c(C)[nH]c(C(=O)CSc2nc3ccccc3c(=O)n2CCCN2CCOCC2)c1C	0.3	69*	0.3	1.1	66*
COc1ccc(CCNC(=O)CC(NS(=O)(=O)c2ccc(NC(C)=O)cc2)C(C)C)cc1OC (stereo unspecified)	1	-1	0.5	x	49
CCN=C(NCC)SC1CC(=O)N(c2ccccc2)C1=O (stereo unspecified)	0.1	88*	1	0.28	-1
COc1ccc(Cl)cc1C(=O)NNC(=O)c1cccnc1	1	-3	1.4	0.047	-38
CCOc1ccccc1NC1c2ccccc2C(=O)N1Cc1ccco1 (stereo unspecified)	0.4	63*	0.8	-3.8	19
O=C(O)c1ccc(CNc2ccccc2C(=O)O)cc1	1	-2	1	0.85	0
SMILES	CYP2C19 act	CYP2C19 inh	CYP2C9 act	Cav3 T inh	CYP2C9 inh
O=C(OCCCCN1C(=O)c2ccccc2C1=O)c1n[nH]c2ccccc12	0.2	84*	0.1	-1.7	86*
CCCCC(=O)c1ccc(O)cc1	0.8	24	2.2*	0.61	-119
CCOc1ccc(C2c3c(oc4ccccc4c3=O)C(=O)N2CCCN2CCOCC2)cc1 (stereo unspecified)	0.9	13	1	2	3
C/C(=N\OCC(=O)N/N=C/c1ccccc1O)c1cccs1	0.5	48	1.4	-4.3*	-41
Cc1cc(Oc2ccccc2)nc(OCC#N)n1	0.7	32	1	-0.24	2
CC1(NC(=O)c2cc(S(=O)(=O)N3CCCCC3)ccc2Cl)CCS(=O)(=O)C1 (stereo unspecified)	0.9	6	0.9	0.52	12
